# Pf growth 96h – P. falciparum growth inhibition at 96 hour, primary screen for plastid delayed-death inhibitors | AID 504834 | 6.9% of 320,000 active | P. falciparum luciferase reporter growth, 96 h | Potency, µM (doses to about 28.7 µM), hits mostly inhibitors
#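 Parasite growth measured via integrated firefly luciferase reporter in P. falciparum. Infected erythrocytes at 2% hematocrit, 0.05% parasitemia final were treated 96 hours at 37 C under 5% CO2, and luminescence was read.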
# AMA1 RON2 block – disrupts binding of P. falciparum AMA1 to RON2; 0.2% of 360,000 active; Potency, µM (doses to about 58.2 µM), actives largely listed as inhibitors; AlphaScreen AMA1-biotinylated RON2 peptide binding; also: nearly all actives have a fitted effect of over 45% in size
#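 AMA1 (3D7) with his tag at 25 nM final met compounds first, then biotinylated RON2 peptide at 25 nM; detection used donor plus acceptor beads, 10 µg/mL apiece, read by AlphaScreen after 30 min at room temperature.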
# HCV inhibitor – inhibitors of hepatitis C virus infection; Huh7.5.1 HCVcc-Cre infection, luciferase reporter, 44 h; Potency, µM (highest dose often 41.8 µM), hits mostly inhibitors; 3.4% of 340,000 active
#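 Whole-lifecycle infectious HCVcc-Cre system; cells 1,000/well, compound then virus (~0.5 moi) added 4 h after plating, 44 h culture. Luciferase read 15 sec following 15 min substrate incubation, room temp.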
# Pf growth 48h – P. falciparum growth inhibition at 48 hours (one generation) | P. falciparum luciferase growth in erythrocytes, 48 h | Potency, µM (top dose mostly 28.7 µM), usual class: inhibitors | 5.9% of 310,000 active | AID 504832
#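 Luminescence readout; reporter = integrated firefly luciferase in P. falciparum. RBC culture at 2% hematocrit, 0.1% parasitemia final, 37 C/5% CO2; decreased signal taken as growth inhibition.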
# A number is an active result; – = inactive; ? = inconclusive; · = no result given; ! = not active in a repeat; [ ] = dose if it differs, or a comment. An excerpt weighted towards active compounds, which were near 11% of everything screened. Calls follow the shape of the dose curve; as a rule, active = well fitted curve in the direction sought with a large enough effect; inconclusive = small, poorly fitted or top-dose-only effect, or another doubt; inactive = no such curve, though single readings can be large; an effect the other way counts as inactive or inconclusive.
SMILES,Pf growth 96h,AMA1 RON2 block,HCV inhibitor,Pf growth 48h
CCOc1ccc(CCNC(=O)COC(=O)c2c(C)nn(-c3ccccc3)c2C)cc1OCC,?,–,?,?
CC(NC(=O)c1ccc(OC2CCN(S(=O)(=O)N(C)C)CC2)cc1)C1CC1 (stereo unspecified),–,–,–,–
c1ccc(-c2cc3c(N4CCCCC4)ncnc3s2)cc1,–,–,?,–
Cc1ccc(NC(=O)C(C)OC(=O)c2cc(=O)[nH]c3ccccc23)cc1S(=O)(=O)N1CCOCC1 (stereo unspecified),·,–[11.6 µM],?,·
CCOc1cc(CN2CCN(CCc3ccccc3)C(CCO)C2)ccc1OC (stereo unspecified),–,–,?,?
CC(C)CCNC(=O)c1c(N)n(Cc2ccc3c(c2)OCO3)c2nc3ccccc3nc12,11.7µM,–,–,·
Cc1cccc(NC(=O)CN(c2ccc(F)cc2)S(C)(=O)=O)c1,–,–,–,?
O=C1C(=Cc2ccccn2)CCc2ccccc21,·,–,·,·
COC(=O)C1=C(c2ccc(OC(F)(F)F)cc2)C[C@@H]2CC[C@H]1N2C(=O)NCCOc1ccccc1,4.65µM,–,?,11.7µM
CCOC(C(=O)OCC(O)CN(CC)CC)(c1ccccc1)c1ccccc1 (stereo unspecified),–,–,–,10.4µM
CCN(Cc1nc2ccccc2c(=O)[nH]1)C(=O)COc1ccccc1-c1ccccc1,9.28µM,–,?,13.1µM
CN(CC(=O)NCCc1ccc(Cl)cc1)S(=O)(=O)c1ccc2c(c1)c(=O)n(C)c(=O)n2C,13.1µM,–,?,·
CC(C)C(=O)NC(c1ccco1)c1ccc2cccnc2c1O (stereo unspecified),–,20µM,3.98µM,2.08µM
N#Cc1cnc(NN)nc1,?,–,–,10.4µM
COC(=O)c1cc(=O)n(Cc2ccc3c(c2)OCO3)c(=Nc2ccc(F)c(Cl)c2)s1,?,–,–,·
CCCC(=O)NC(c1cccc([N+](=O)[O-])c1)c1ccc2cccnc2c1O (stereo unspecified),·,–,·,·
O=C(c1ccccc1)c1ccc(OCC(O)CNCc2ccc(Cl)cc2)cc1 (stereo unspecified),–,?,–,·
CCN(Cc1nc2ccccc2c(=O)[nH]1)C(=O)c1ccc(C)c(NC(=O)c2ccco2)c1,13.1µM,–,–,–
COc1cc(/C=N/N=C(/C(=O)c2ccccc2)c2ccccc2)cc(OC)c1O,?,–,?,–
CCOc1ccccc1Nc1nc(-c2sc(NC(=O)c3ccco3)nc2C)cs1,2.3µM,–,?,15µM
C=CCc1cc(/C=N/n2cnnc2)cc(OCC)c1O,8.3µM,–,?,?
COC(=O)c1[nH]c2cc(OC)ccc2c1NC(=O)CN1CCN(c2cccc(C)c2)C(C)C1 (stereo unspecified),10.4µM,–,10µM,11.7µM
O=C(Cn1cnc2c(OCc3ccccc3)ncnc21)NCCCN1CCCC1=O,·,–,0.562µM,·
O=C(COc1ccc(-c2ccccc2)cc1)N1CCN(C(=O)c2cccs2)CC1,–,–,?,–
O=C(CN1CCCC1)N1CCCc2ccccc21,18.5µM,–,–,–
SMILES,Pf growth 96h,AMA1 RON2 block,HCV inhibitor,Pf growth 48h
CCOc1ccccc1NS(=O)(=O)c1cn(C)c(=O)n(C)c1=O,–,–,–,–
O=C(c1cccnc1)N1CCN(S(=O)(=O)c2ccc(Cl)cc2)CC1,4.15µM,–,–,–
CCOC(=O)C(O)(c1ccc(NC(=O)NC2CCCCC2)cc1)C(F)(F)F (stereo unspecified),–,–,?,·
CN1CCN(c2ccccc2NC(=O)COc2ccc(Cl)cc2)CC1,–,–,–,–
Oc1ccc(C(=C(Cl)Cl)c2ccc(O)cc2)cc1,2.3µM,·,·,2.9µM
O=C(c1ccccc1)c1c[nH]c2cc3c(cc2c1=O)OCCO3,14.7µM,–,–,–
C#C[C@]1(O)CC[C@H]2[C@@H]3CCC4=CCCC[C@@H]4[C@H]3C(=C)C[C@@]21CC,9.53µM,·,·,?
OCCC1CN(Cc2ccc(F)cc2)CCN1CCc1ccccc1 (stereo unspecified),?,–,–,?
Nc1cc(Cl)nc(N/N=C/c2ccc([N+](=O)[O-])cc2)n1,4.7µM,–[11.6 µM],–,?
O=C(COC(=O)c1ccc(Cl)c([N+](=O)[O-])c1)NC1CCCC1,–,–,–,–
C=CCNc1nc(NC(C)(C)CO)nc(OCC)n1,7.38µM,?,–,–
